Active and inactive are the calls of the source. The calls were made as follows: active = hit-call score of the fitted dose curve at least 0.9, where 1 is the maximum; inactive = score below 0.9.
What was measured:
[1] = ATG_CRE_CIS: Attagene CIS-FACTORIAL HepG2 Assay for human cAMP Responsive Element (CRE) binding protein 3 (AID 2282926); details: HepG2 CRE cis-reporter, Attagene multiplexed mRNA; actives raise or lower the signal
In short: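 Endogenous CRE-binding activity in HepG2 is reported through a cis-regulated transfected reporter. Following a day of exposure, mRNA levels are determined by reverse transcription PCR and fluorescent fragment analysis; fits run in both directions versus DMSO.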

[2] = target: CCAAT/enhancer-binding protein beta (Homo sapiens) (UniProt P17676); test: ATG_C_EBP_CIS: Attagene CIS-FACTORIAL HepG2 Assay for human CCAAT/Enhancer Binding Protein (C/EBP) beta (AID 2282927); details: HepG2 Attagene cis-factorial transcription factor reporter; actives raise or lower the signal
CCAAT/enhancer-binding protein beta (Homo sapiens), sequence (P17676 whole entry, looked up): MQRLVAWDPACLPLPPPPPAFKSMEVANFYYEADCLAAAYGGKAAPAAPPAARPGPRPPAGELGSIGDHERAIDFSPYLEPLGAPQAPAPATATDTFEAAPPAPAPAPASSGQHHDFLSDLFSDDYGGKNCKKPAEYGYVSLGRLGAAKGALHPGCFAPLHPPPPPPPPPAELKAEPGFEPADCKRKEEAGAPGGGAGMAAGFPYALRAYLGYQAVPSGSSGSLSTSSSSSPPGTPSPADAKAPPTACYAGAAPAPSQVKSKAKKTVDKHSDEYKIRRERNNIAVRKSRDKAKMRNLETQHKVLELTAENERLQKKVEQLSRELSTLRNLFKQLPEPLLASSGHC
In short: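 RT-PCR/capillary electrophoresis fluorescence of reporter mRNA, 24 h post-dose, in HepG2 cells carrying transfected cis-promoter reporter units. Bidirectional curve fitting against DMSO baseline captures gain or loss of signal.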

[3] = ATG_CMV_CIS: Attagene CIS-FACTORIAL HepG2 Assay for human CMV (Internal Marker) (AID 2282928); details: HepG2 CMV promoter reporter, transcription factor profiling; actives raise or lower the signal;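 also: endpoint acts as a background internal control marker rather than a target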
In short: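 After transient transfection of HepG2 with reporter transcription units driven by cis-regulatory promoters, cells receive test chemical for 24 h. Labeled reporter amplicons, digested with HpaI, are sized and quantified by capillary electrophoresis against DMSO.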

[4] = ATG_AP_2_CIS: Attagene CIS-FACTORIAL HepG2 Assay for human Activator Protein 2 (AP-2) (AID 2282932); details: HepG2 AP-2 cis-reporter, Attagene transcription factor profiling; actives raise or lower the signal
In short: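 Bidirectional curve fitting against DMSO was applied to reporter mRNA signals from HepG2 cells 24 h after dosing. Cis-promoter reporter units, transiently transfected, were read by RT-PCR plus capillary electrophoresis.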

[5] = ATG_BRE_CIS: Attagene CIS-FACTORIAL HepG2 Assay for human Bone Morphogenetic Protein (BMP) Response Element (BRE) (AID 2282933); details: HepG2 BMP response element reporter, Attagene transcription factor profiling; actives raise or lower the signal
In short: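 After a 24 h chemical treatment, transiently transfected HepG2 cells were lysed for RNA; reporter transcripts were quantified by fluorescent RT-PCR and capillary electrophoresis, normalised to DMSO.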

[6] = target: Transcription factor E2F1 (Homo sapiens) (UniProt Q01094); test: ATG_E2F_CIS: Attagene CIS-FACTORIAL HepG2 Assay for human E2F Transcription Factor 1 (AID 2282935); details: HepG2 Attagene cis-reporter, E2F reporter RNA transcripts; actives raise or lower the signal
Transcription factor E2F1 (Homo sapiens), sequence (Q01094 whole entry, looked up): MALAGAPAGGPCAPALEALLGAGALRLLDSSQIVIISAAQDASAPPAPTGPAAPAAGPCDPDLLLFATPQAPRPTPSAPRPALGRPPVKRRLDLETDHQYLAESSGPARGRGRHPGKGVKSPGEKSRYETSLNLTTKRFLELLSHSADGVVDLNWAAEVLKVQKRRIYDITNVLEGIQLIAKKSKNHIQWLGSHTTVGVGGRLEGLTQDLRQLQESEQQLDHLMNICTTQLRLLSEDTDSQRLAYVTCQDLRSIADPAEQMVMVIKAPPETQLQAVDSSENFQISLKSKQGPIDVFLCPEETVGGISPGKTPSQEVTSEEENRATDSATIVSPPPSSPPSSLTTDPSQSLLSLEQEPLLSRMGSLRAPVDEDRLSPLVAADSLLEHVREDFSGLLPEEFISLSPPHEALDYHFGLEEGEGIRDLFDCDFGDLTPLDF
In short: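 Multiplexed cis-reporter assay: HepG2, transient transfection, 24 h dosing, mRNA quantitation by labeled RT-PCR and CE.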

[7] = ATG_E_Box_CIS: Attagene CIS-FACTORIAL HepG2 Assay for human Enhancer Box (E-box) (AID 2282936); details: HepG2 E-box cis-reporter transcription, actives raise or lower the signal
In short: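 Multiplexed CIS reporter system in transiently transfected HepG2 cells measures native transcription factor activity. Reporter RNA after 24 h exposure is profiled by RT-PCR-capillary electrophoresis.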

[8] = ATG_M_61_CIS: Attagene CIS-FACTORIAL HepG2 Assay for M61 Transcription Factor (Internal Marker) (AID 2282937); details: HepG2 Attagene CIS-FACTORIAL M61 internal marker reporter; actives raise or lower the signal
In short: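 Readout: fluorescent reporter mRNA fragments resolved by capillary electrophoresis after RT-PCR. Transiently transfected human HepG2 cells carried MRTU constructs reporting endogenous TF activity; 24 h chemical exposure; gain or loss of signal fitted relative to DMSO.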

[9] = ATG_EGR_CIS: Attagene CIS-FACTORIAL HepG2 Assay for human Early Growth Response 1 (EGR1) (AID 2282938); details: HepG2 Attagene CIS-FACTORIAL EGR reporter mRNA; actives raise or lower the signal
In short: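 Read-out: fluorescent reporter-mRNA fragments resolved by capillary electrophoresis after RT-PCR, 24 h post-dose in transiently transfected HepG2. Endogenous transcription-factor activity reported via cis-element-regulated reporter units; gain or loss fitted relative to DMSO.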

[10] = ATG_Ets_CIS: Attagene CIS-FACTORIAL HepG2 Assay for human Erythroblast Transformation Specific (ETS) (AID 2282941); details: HepG2 ETS cis-reporter transcription, actives raise or lower the signal
In short: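 Human HepG2 hepatoma cells were transiently transfected with promoter-driven reporter constructs and treated for 24 hours. Reporter transcripts were quantified by RT-PCR with fluorescent primer extension; bidirectional curve fitting used DMSO as reference.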

[11] = ATG_FoxO_CIS: Attagene CIS-FACTORIAL HepG2 Assay for human Forkhead box O (FoxO) (AID 2282943); details: HepG2 Attagene cis-reporter, FoxO element, mRNA; actives raise or lower the signal
In short: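 HepG2 cells transiently transfected with cis-promoter-driven multiple reporter transcription units; 24 h after chemical dosing, reporter mRNA quantified by RT-PCR, fluorescent primer extension, HpaI digestion and capillary electrophoresis. Bidirectional fitting versus DMSO baseline.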

[12] = ATG_GLI_CIS: Attagene CIS-FACTORIAL HepG2 Assay for human Zinc Finger Protein GLI1 (AID 2282945); details: HepG2, Attagene cis-factorial reporter mRNA, GLI element; actives raise or lower the signal
In short: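 HepG2 cells transiently transfected with cis-promoter multiplexed reporter units report endogenous transcription factor activity. After 24 h chemical exposure, reporter mRNA was quantified by RT-PCR, 6-FAM labelling, HpaI digestion and capillary electrophoresis, with bidirectional fitting against DMSO.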

[13] = ATG_ISRE_CIS: Attagene CIS-FACTORIAL HepG2 Assay for human Interferon Regulatory Factor 1 (IRF1) binding to an Interferon-Stimulated Response Element (ISRE) (AID 2282948); details: HepG2 ISRE cis-reporter (Attagene), mRNA transcription readout; actives raise or lower the signal
In short: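 Cell-based cis-reporter assay; HepG2; 24 h exposure; reporter mRNA by RT-PCR plus capillary electrophoresis fluorescence; activity in either direction scored relative to DMSO.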

[14] = ATG_M_32_CIS: Attagene CIS-FACTORIAL HepG2 Assay for M32 Transcription Factor (Internal Marker) (AID 2282949); details: HepG2 Attagene cis-factorial M32 reporter, mRNA; actives raise or lower the signal;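 also: background control marker of the multiplexed CIS panel rather than a real target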
In short: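 Fluorescent capillary electrophoresis peaks of HpaI-digested, FAM-labelled RT-PCR reporter products give the signal. Source: transiently transfected human liver HepG2 cells, 24 h after chemical dosing; bidirectional fitting against DMSO.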

[15] = ATG_M_06_CIS: Attagene CIS-FACTORIAL HepG2 Assay for M06 Transcription Factor (Internal Marker) (AID 2282950); details: HepG2 Attagene CIS-FACTORIAL M06 internal marker reporter; actives raise or lower the signal
In short: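 One of many multiplexed endpoints: HepG2 reporter mRNA after 24 h dosing, detected by RT-PCR and capillary electrophoresis fluorescence; gain or loss of signal analysed against DMSO.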

[16] = ATG_MRE_CIS: Attagene CIS-FACTORIAL HepG2 Assay for human Metal Responsive Element (MRE) (AID 2282954); details: HepG2 MRE cis-reporter transcription, Attagene multiplex; actives raise or lower the signal
In short: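 Step one: transfect HepG2 with cis-regulated reporter units. Step two: dose 24 h. Step three: isolate RNA, RT-PCR, 6-FAM label, HpaI digest, capillary electrophoresis. Fit bidirectionally to DMSO.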

[17] = ATG_PXRE_CIS: Attagene CIS-FACTORIAL HepG2 Assay for human Pregnane X Receptor Element (PXRE) (AID 2282957); details: HepG2 Attagene CIS-FACTORIAL PXRE reporter, mRNA; actives raise or lower the signal
In short: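 Cis-element reporter mRNA in human hepatoma HepG2 cells is measured 24 h post-dosing by RT-PCR, primer-extension labeling and capillary electrophoresis; gain or loss of signal is fitted relative to DMSO.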

[18] = ATG_Sox_CIS: Attagene CIS-FACTORIAL HepG2 Assay for human SRY-box transcription factor (SOX) (AID 2282960); details: HepG2 Attagene cis-factorial SOX reporter, mRNA; actives raise or lower the signal
In short: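 Read-out: fluorescent RT-PCR products of SOX1-linked reporter transcripts resolved by capillary electrophoresis, fitted bidirectionally against DMSO. Transiently transfected HepG2 cells, 24 h after chemical exposure, endogenous transcription factor activity.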

[19] = target: Transcription factor Sp1 (Homo sapiens) (UniProt P08047); test: ATG_Sp1_CIS: Attagene CIS-FACTORIAL HepG2 Assay for human Specificity Protein 1 (Sp1) (AID 2282961); details: HepG2 Sp1 cis-reporter transcription, actives raise or lower the signal
Transcription factor Sp1 (Homo sapiens), sequence (P08047 whole entry, looked up): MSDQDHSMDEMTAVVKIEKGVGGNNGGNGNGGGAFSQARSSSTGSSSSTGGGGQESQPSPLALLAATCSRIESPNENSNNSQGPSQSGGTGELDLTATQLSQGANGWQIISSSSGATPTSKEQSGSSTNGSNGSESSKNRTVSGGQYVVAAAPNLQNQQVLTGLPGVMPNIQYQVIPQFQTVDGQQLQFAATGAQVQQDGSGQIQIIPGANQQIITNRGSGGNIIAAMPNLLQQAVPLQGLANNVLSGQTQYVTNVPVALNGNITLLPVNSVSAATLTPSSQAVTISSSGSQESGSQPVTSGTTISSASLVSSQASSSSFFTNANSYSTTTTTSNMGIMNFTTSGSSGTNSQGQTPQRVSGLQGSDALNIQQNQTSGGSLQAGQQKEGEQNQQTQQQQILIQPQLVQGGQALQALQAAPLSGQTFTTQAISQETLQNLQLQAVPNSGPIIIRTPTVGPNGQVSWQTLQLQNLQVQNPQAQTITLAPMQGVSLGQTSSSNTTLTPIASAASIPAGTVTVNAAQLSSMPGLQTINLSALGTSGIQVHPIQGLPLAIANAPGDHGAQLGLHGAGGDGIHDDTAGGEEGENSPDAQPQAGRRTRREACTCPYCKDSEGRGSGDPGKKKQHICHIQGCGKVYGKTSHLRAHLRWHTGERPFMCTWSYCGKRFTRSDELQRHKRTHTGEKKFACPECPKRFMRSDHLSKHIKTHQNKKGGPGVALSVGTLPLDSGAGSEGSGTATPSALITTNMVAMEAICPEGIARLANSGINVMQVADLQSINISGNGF
In short: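 Read-out: fluorescence of 6-FAM-labeled, HpaI-digested RT-PCR products separated by capillary electrophoresis. HepG2 cells carried transfected cis-element reporter units and were exposed to chemicals for 24 h; gain or loss of signal fitted relative to DMSO.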

[20] = ATG_SREBP_CIS: Attagene CIS-FACTORIAL HepG2 Assay for human Sterol Regulatory Element Binding (SREBP) (AID 2282962); details: HepG2 Attagene cis-factorial SREBP reporter, mRNA; actives raise or lower the signal
In short: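 mRNA induction of transfected cis-promoter reporters in HepG2 cells, 24 h post-dose. Detection: RT-PCR with 6-FAM-labelled products, HpaI digest, capillary electrophoresis. DMSO served as negative control and baseline.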

Measured: AC50

CCCCC(CC)COC(=O)CS (stereo not given)
active: [17] 13.1 µM
inactive: all other assays above

CCCC(=O)OC/C=C(\C)CCC=C(C)C
active: [17] 22.7 µM
inactive: all other assays above

O=S(=O)(O)c1cccc2ccccc12
inactive: all assays above

CN1CCCC1
inactive: all assays above

CC(=O)OC(C)(C)Cc1ccccc1
inactive: all assays above

c1cc(N(CC2CO2)CC2CO2)ccc1Cc1ccc(N(CC2CO2)CC2CO2)cc1 (stereo not given)
active: [2] 99.5 µM | [3] 26.6 µM | [4] 26.3 µM | [7] 34.3 µM | [9] 18.4 µM | [12] 26.4 µM | [13] 21.7 µM | [16] 21.3 µM | [19] 5.73 µM | [20] 26.4 µM
inactive: [1] | [5] | [6] | [8] | [10] | [11] | [14] | [15] | [17] | [18]

C=C(C)C(=O)OCCCCCC
active: [17] 26.5 µM
inactive: all other assays above

C=C(C)C(=O)OCC1CCCO1 (stereo not given)
inactive: all assays above

N#CCN(CC#N)CCN(CC#N)CC#N
inactive: all assays above

CCCCCCC1CCCC(=O)O1 (stereo not given)
active: [7] 75.2 µM | [17] 37.5 µM
inactive: all other assays above

COc1cccc(OC)c1C(=O)O
inactive: all assays above

CN(C)Cc1cc(C(C)(C)C)c(O)c(C(C)(C)C)c1
active: [17] 3.41 µM | [20] 43.1 µM
inactive: all other assays above

O=C(O)/C=C\C(=O)O
active: [17] 41.1 µM
inactive: all other assays above

CC(=O)c1nccs1
inactive: all assays above

C=CCOC(=O)C(=C)C
inactive: all assays above
